Reference: PubChem BioAssay
The source made the active and inactive calls.

Experiments:
[1] = compounds binding Alexa647 anti-His antibody – biochemical, small-molecule microarray, 635 nm fluorescence, artefact control for SMM control protein annotation, primary screen (AID 1128); conditions: higher = more signal;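 further: score merges feature fluorescence with signal-to-noise for each printed compound spot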
[2] = test system: Human papillomavirus type 1a E7 protein (residues 1-88); assay: HPV1a E7 small-molecule binders, primary screen, biochemical, small-molecule microarray, residues 1-88, 635 nm (AID 1129); conditions: small-molecule microarray binding, fluorescence 635 nm; higher = more signal
[3] = target: Focal adhesion kinase 1 (Homo sapiens) (UniProt Q05397); assay: PTK2 protein binding on printed compound slides – biochemical, small-molecule microarray, 635/667 nm fluorescence, BSA, DTT, primary screen (AID 1130); conditions: 635 nm fluorescence, higher = more signal;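 further: composite of spot emission at 667 nm and signal to noise over triplicate slides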
Focal adhesion kinase 1 (Homo sapiens), sequence (Q05397 whole entry, looked up): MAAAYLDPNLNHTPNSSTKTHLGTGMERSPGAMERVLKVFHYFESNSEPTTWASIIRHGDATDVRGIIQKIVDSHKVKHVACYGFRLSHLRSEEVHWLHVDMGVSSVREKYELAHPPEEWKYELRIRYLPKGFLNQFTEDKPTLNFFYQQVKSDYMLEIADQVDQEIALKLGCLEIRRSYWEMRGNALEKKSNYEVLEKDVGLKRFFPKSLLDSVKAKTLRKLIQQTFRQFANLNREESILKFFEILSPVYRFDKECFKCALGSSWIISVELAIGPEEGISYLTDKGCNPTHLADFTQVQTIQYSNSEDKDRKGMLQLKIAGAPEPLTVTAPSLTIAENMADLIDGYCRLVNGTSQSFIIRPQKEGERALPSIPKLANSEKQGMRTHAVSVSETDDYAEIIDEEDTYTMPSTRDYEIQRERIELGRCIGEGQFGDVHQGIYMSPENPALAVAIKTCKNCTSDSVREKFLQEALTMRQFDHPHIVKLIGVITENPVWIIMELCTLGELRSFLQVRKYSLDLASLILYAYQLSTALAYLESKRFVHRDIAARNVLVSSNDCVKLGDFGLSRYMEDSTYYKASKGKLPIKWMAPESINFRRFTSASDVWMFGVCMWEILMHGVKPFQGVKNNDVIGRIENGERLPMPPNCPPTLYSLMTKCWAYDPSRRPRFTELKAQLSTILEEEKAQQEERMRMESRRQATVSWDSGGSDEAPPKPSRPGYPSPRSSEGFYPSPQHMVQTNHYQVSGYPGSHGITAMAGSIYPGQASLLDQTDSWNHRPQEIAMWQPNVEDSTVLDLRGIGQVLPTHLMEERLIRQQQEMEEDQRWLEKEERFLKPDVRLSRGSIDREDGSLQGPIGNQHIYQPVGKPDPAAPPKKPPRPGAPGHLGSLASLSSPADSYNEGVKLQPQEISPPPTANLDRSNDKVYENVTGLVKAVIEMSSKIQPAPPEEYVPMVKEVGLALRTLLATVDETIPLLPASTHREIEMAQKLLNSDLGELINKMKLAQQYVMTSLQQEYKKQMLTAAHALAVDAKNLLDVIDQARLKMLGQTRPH

[4] = test system: Fibrinogen (Alexa647-labelled); assay: Alexa647-fibrinogen binding to printed small molecules – biochemical, small-molecule microarray, 635/667 nm fluorescence, artefact control for SMM control-protein annotation, profiling panel (AID 1131); conditions: fibrinogen-A647 binding fluorescence, higher = more signal;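 further: z-score merges 667 nm fluorescence with per-spot signal-to-noise over triplicate slides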
[5] = target: Follistatin (Homo sapiens) (UniProt P19883); assay: FST protein binding to printed compounds – biochemical, small-molecule microarray, 635/667 nm fluorescence, primary screen (AID 1132); conditions: 635 nm fluorescence, higher = more signal
Follistatin (Homo sapiens), sequence (P19883 whole entry, looked up): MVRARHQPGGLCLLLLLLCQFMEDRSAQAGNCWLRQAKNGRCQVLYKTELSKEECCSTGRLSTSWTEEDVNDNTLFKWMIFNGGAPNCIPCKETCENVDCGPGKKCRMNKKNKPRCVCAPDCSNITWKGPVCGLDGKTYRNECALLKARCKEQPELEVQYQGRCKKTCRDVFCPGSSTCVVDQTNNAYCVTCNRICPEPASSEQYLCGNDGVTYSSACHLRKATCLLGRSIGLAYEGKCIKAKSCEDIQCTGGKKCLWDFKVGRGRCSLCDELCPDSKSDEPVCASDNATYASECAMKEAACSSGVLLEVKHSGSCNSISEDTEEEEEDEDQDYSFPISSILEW

[6] = target: Fibroblast growth factor 2 (Homo sapiens) (UniProt P09038); assay: basic fibroblast growth factor binding to printed compounds – biochemical, small-molecule microarray, 635/667 nm fluorescence, primary screen (AID 1133); conditions: FGF2, fluorescence 635/667, higher = more signal
Fibroblast growth factor 2 (Homo sapiens), sequence (P09038 whole entry, looked up): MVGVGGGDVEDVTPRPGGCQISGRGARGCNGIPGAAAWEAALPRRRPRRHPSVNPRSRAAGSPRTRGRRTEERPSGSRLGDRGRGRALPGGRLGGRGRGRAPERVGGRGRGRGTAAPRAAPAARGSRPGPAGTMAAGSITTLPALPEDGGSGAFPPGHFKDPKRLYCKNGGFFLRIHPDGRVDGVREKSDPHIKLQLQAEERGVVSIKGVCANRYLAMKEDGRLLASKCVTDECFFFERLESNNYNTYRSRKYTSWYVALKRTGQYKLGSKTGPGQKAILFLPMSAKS

[7] = JC-1 mitochondrial potential readout, lung cancer cells – cell-based, A549, JC-1 fluorescence, basal, 24 h, 100 nL, profiling panel (AID 1138); conditions: higher = more signal;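 further: A549 lung adenocarcinoma cells under basal conditions with no added stimulus; test concentration not given here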
Lefty1 = Lefty1 protein binding to printed compounds – biochemical, small-molecule microarray, 635/667 nm fluorescence, primary screen (AID 1139); conditions: fluorescence 635/667, higher = more signal
[8] = test system: wheat germ agglutinin (Triticum aestivum), Alexa647-labelled; assay: Alexa647-WGA lectin binding to printed small molecules – biochemical, small-molecule microarray, 635/667 nm fluorescence, artefact control for SMM control-protein annotation, profiling panel (AID 1140); conditions: WGA-A647 binding, 635 nm fluorescence, higher = more signal;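 further: score merges 667 nm feature emission with signal to noise over triplicate slides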
[9] = target: Luciferin 4-monooxygenase (Photinus pyralis) (UniProt P08659); assay: inhibition of purified Photinus pyralis luciferase – biochemical, luminescence, purified enzyme, 2006 set, primary screen (AID 1141); conditions: purified firefly luciferase, SteadyGlo luminescence, 30 min; higher = more signal, called active from +8 up or from −8 down;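 further: cell-free assay with purified firefly luciferase at 100 ng per well in PBS; test concentration not given here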
Luciferin 4-monooxygenase (Photinus pyralis), sequence (P08659 whole entry, looked up): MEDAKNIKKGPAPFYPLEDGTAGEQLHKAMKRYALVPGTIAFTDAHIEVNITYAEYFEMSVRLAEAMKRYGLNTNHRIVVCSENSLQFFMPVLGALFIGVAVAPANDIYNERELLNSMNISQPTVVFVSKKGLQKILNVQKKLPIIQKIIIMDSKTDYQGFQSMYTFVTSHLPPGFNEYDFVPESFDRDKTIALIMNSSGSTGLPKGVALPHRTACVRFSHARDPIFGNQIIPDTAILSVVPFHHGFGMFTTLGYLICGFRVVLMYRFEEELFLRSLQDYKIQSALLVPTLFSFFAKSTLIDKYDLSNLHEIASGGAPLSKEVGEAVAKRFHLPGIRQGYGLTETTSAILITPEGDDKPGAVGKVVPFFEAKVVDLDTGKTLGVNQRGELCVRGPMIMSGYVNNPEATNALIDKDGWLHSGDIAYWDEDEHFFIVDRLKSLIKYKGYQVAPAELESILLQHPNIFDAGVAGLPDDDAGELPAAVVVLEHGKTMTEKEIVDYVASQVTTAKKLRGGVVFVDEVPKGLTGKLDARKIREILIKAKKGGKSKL

## CO[C@@H]1COC(=O)CC=C[C@@H](C)[C@@H]2C=C[C@H](O)[C@@H](COC(=O)[C@H](C)NC(=O)CC=C[C@H]1C)O2
[1]
  composite z-score: 1.85
[2]
  composite z-score: -0.794
[3]
  composite z-score: -0.407
[4]
  composite z-score: -0.734
[5]
  composite z-score: 1.11
[6]
  composite z-score: 1.73
[7]
  z-score: -1.23
Lefty1
  composite z-score: 1.53
[8]
  composite z-score: -0.17
[9]
  z-score: 1.02 (inactive)

## CCc1cc2c(nc1CC)CCN(CCC(C)=NOC[C@@H](O)COCc1ccco1)C2
[1]
  composite z-score: 1.31
[2]
  composite z-score: -0.952
[3]
  composite z-score: -0.439
[4]
  composite z-score: -0.19
[5]
  composite z-score: 1.47
[6]
  composite z-score: 1.53
[7]
  z-score: 1.69
Lefty1
  composite z-score: 1.53
[8]
  composite z-score: 0.182
[9]
  z-score: -0.85 (inactive)

## CCc1cc2c(nc1CC)CCN(CCC(C)=NO[C@@H](C)c1cc(-c3c(C)cc(C)cc3C)no1)C2
[1]
  composite z-score: 0.0635
[2]
  composite z-score: -0.22
[3]
  composite z-score: -0.0159
[4]
  composite z-score: 0.397
[5]
  composite z-score: -0.265
[6]
  composite z-score: -0.2
[7]
  z-score: 1.69
Lefty1
  composite z-score: 0.388
[8]
  composite z-score: 0.0999
[9]
  z-score: -0.887 (inactive)

## C=C(/C(=C/C[C@@H](OC(=O)c1ccncc1)c1ccc(OCCO)cc1)c1cnc2ccccc2c1)C(C)C
[1]
  composite z-score: 1.03
[2]
  composite z-score: 1.13
[3]
  composite z-score: -0.616
[4]
  composite z-score: 0.806
[5]
  composite z-score: 1.43
[6]
  composite z-score: 1.17
[7]
  z-score: 0.809
Lefty1
  composite z-score: 1.5
[8]
  composite z-score: 0.976
[9]
  z-score: -2.06 (inactive)

## CC(C)NC(=O)[C@@]1(C)c2ccccc2C(=O)N(Cc2cc(F)cc(C(F)(F)F)c2)[C@H]1c1ccc(CO)cc1
[1]
  composite z-score: 0.886
[2]
  composite z-score: 0.982
[3]
  composite z-score: 0.0792
[4]
  composite z-score: 0.335
[5]
  composite z-score: 0.677
[6]
  composite z-score: 1.67
[7]
  z-score: -0.483
Lefty1
  composite z-score: 0.0338
[8]
  composite z-score: 0.512
[9]
  z-score: 0.433 (inactive)

## O=C(NN=C1C[C@@H](O)[C@@H](O)[C@@H]2[C@@H]3C(=O)N(c4ccc(F)cc4F)C(=O)[C@@H]3CC[C@@H]12)OCc1ccccc1
[1]
  composite z-score: 0.419
[2]
  composite z-score: 0.117
[3]
  composite z-score: -0.179
[4]
  composite z-score: 0.723
[5]
  composite z-score: 0.385
[6]
  composite z-score: -0.191
[7]
  z-score: -0.281
Lefty1
  composite z-score: 0.341
[8]
  composite z-score: 0.336
[9]
  z-score: 0.894 (inactive)

## O=C1c2ccccc2[C@@]2(Cc3ccccc3N(C3CC3)C2=O)[C@H](c2ccc(CO)cc2)N1Cc1ccccc1C(F)(F)F
[1]
  composite z-score: 0.534
[2]
  composite z-score: -0.453
[3]
  composite z-score: 0.13
[4]
  composite z-score: -1.41
[5]
  composite z-score: -1.41
[6]
  composite z-score: -1.09
[7]
  z-score: -0.511
Lefty1
  composite z-score: -1.32
[8]
  composite z-score: 0.286
[9]
  z-score: 0.62 (inactive)

## COCCOC(=O)N1C(=O)[C@@]2(c3cc(C#CC4(O)CCCCCC4)ccc31)[C@H](c1ccc(OCCO)cc1)N1[C@H](c3ccccc3)[C@H](c3ccccc3)OC(=O)[C@H]1[C@@H]2C(=O)NC[C@H](O)c1ccccc1
[1]
  composite z-score: 1.67
[2]
  composite z-score: 1.21
[3]
  composite z-score: 0.184
[4]
  composite z-score: 0.946
[5]
  composite z-score: 1.15
[6]
  composite z-score: 0.909
[7]
  z-score: -1.52
Lefty1
  composite z-score: 0.907
[8]
  composite z-score: 0.784
[9]
  z-score: -1.05 (inactive)
